# High-throughput results: PubChem BioAssay, National Center for Advancing Translational Sciences (NCATS)
# BRCA1 expr act – increases BRCA1 expression | MCF7-BRCA1-FFLuc reporter, luminescence, 48 h; response scale: scaled: vehicle 0%, 10 µM genistein 100% | Potency, µM (doses to about 46.1 µM), for inactives: at the top dose activation, most hits filed as activators | 380,000 compounds, 1.1% hits | AID 624202; note: potency is the fitted concentration of half-maximal effect; nearly all actives have a fitted effect of over 80% in size
#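 MCF7-BRCA1-FFLuc, 2000 cells/well; 2 h attach, 37 °C/5% CO2; compound 48 h; luciferase substrate 15 min; luminescence end-point. Norm. to genistein 10 microM max activation and DMSO; concentration-response curves fitted.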
# PTHR1 agonist – PTHR1 (human) receptor agonism; Q03431; HEK293 GP2 PTHR1 cells, GloSensor cAMP luminescence, 1 h; Potency, µM (highest dose often 115 µM), without a hit: at the top dose activation, most hits filed as activators; 410,000 compounds, 0.075% hits; AID 743266; note: potency is the fitted concentration of half-maximal effect; nearly all actives have a fitted effect of over 55% in size
# Target sequence (Q03431 whole entry, looked up): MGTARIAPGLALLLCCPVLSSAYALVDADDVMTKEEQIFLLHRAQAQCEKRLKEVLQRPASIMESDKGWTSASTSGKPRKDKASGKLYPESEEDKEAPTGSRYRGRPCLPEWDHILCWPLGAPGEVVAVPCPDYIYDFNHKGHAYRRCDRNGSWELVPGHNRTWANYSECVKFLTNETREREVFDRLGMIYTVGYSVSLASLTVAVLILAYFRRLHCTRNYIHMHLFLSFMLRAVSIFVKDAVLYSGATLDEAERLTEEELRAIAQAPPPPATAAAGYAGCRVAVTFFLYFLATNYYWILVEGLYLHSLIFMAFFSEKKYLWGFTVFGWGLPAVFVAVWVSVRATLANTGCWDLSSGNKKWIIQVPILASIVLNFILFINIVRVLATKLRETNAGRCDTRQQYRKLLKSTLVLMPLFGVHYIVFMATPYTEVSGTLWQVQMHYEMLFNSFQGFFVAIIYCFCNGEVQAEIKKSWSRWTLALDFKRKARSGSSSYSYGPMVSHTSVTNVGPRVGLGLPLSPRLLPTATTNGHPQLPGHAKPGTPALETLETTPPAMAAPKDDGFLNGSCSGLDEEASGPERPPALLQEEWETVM
#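 HEK-293-derived GP2 cells expressing PTHR1 and a GloSensor cAMP reporter, 3,000/well, plated overnight, given luciferin plus IBMX (each 0.5 mM as added) for 1 h at 37 °C, then compound for 1 h at 37 °C. Luminescence was read after 15 min at room temperature.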
# RGS4 inh – human RGS4 inhibition. 390,000 compounds, 0.039% hits. Potency, µM (series often up to 114 µM), for inactives: at the highest dose activity change, negative = inhibition, actives largely listed as inhibitors. Transcreener GDP fluorescence polarization, RGS4-accelerated GTP hydrolysis. P49798; note: potency is the fitted concentration of half-maximal effect; % is set by controls: 0 for no effect and ±100 for the full control effect; nearly all actives have a fitted effect of over 75% in size
#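 MLSMR compounds (23 nl, pin-transferred) preincubated 10 min at room temperature with a 500nM (2x) first reagent, then RGS4 at 900nM (2x) plus Transcreener GDP mix added; fluorescence polarization (620/688 nm) read before and after 90 min at 30 °C.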
# p53 reactivation – restores transcriptional activity of mutant p53 | Potency, µM (top dose mostly 92.2 µM), without a hit: at the top dose activity change, positive = activation, hits mostly activators | AID 504706 | H1299 p53-A138V BP100-luciferase reporter, luminescence, 24 h | 320,000 compounds, 0.063% hits; note: potency is the fitted concentration of half-maximal effect; % of control where 0% means no effect; nearly all actives have a fitted effect of over 45% in size
#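 p53-null H1299 cells stably carrying temperature-sensitive p53-A138V and a BP100-luciferase reporter were pinned with compounds (4-point, 1:5 series) and held 24 hrs at 37 deg C. Luminescence was read 10 min after detection reagent.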
# LDHA inh – inhibitors of human lactate dehydrogenase A. AID 1347041. activity change, % (values are at about 110 or 230 µM). P00338. purified LDHA, NADH/diaphorase-resazurin fluorescence; hits give low values. 480,000 compounds, 0.15% hits; in the data active = activity change below about -30%; inconclusive = mostly about -25% to -30%;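 note: plate controls were DMSO wells for no effect and wells without enzyme for full effect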
#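 Human LDH5 at 2 nM final in Tris HCl pH 7.4 with 0.06 mM NADH and 0.2 mM pyruvate, reacted 5 minutes at room temperature. Remaining NADH coupled via diaphorase/resazurin; resorufin fluorescence read at 0 and 20 minutes, normalized to enzyme-free and DMSO wells.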
# * = called active by the depositor; i = inactive; ? = inconclusive; · = not tested or not shown; ! = not active in a repeat; [ ] = remark or other dose. The list is not random: actives were taken first. Their share in the collection is about 1.1%. Unless noted, calls come from the whole dose curve; as a rule, active = well fitted curve in the direction sought with a large enough effect; inconclusive = small, poorly fitted or top-dose-only effect, or another doubt; inactive = no such curve, though single readings can be large; an effect the other way counts as inactive or inconclusive.
SMILES,BRCA1 expr act,PTHR1 agonist,RGS4 inh,p53 reactivation,LDHA inh
COCCCn1nnnc1SCC(=O)Nc1ccc2c(c1)OCCO2,-2%,-6%,1%,2%,0
COC(=O)C1C(=O)c2c([nH]c(C(=O)OC3CCCCC3)c2C)CC1C (configuration not stated),5µM*,-25%,-5%,?,-6
Cc1ccc(NC(=O)NCc2c(C)nn(C)c2C)cc1Cl,5µM*,i,12%,8%,-2
N#Cc1ccc(OCCN2CCCc3ccccc32)cc1,·,·,·,·,-3
CC(C)(C)c1cc(/C=C(\C#N)C(N)=S)cc(C(C)(C)C)c1O,·,·,11µM*,·,·
O=C(CN1C(=O)NC2(CCCCCC2)C1=O)c1ccc2c(c1)OCCO2,2.8µM*,-11%,-10%,6%,4
O=C(NCCSC1CCCCC1)c1ccccc1,?,-8%,13%,10%,-6
O=C(O)c1ccc(COc2ccc(Cl)cc2)cc1,·,·,·,·,-2
COc1ccc(S(=O)(=O)N2CCc3ccccc32)cc1C(=O)N1CCN(c2ncccn2)CC1,·,·,·,·,0
CCCCOc1ccc(-c2cn3ccccc3n2)cc1[N+](=O)[O-],?,-22%,-6%,?,4
COc1ccc(-c2nnc(SCC(=O)c3cccs3)o2)cc1,7.1µM*,-20%,-15%,26%,4
COc1cccc(-c2nnc(SCC3CCOCO3)n2-c2ccc(C)cc2)c1 (configuration not stated),·,·,·,·,8
N#C/C(C(=O)Oc1ccccc1)=C1\C=CC=CN1,3.2µM*,-18%[57.5 µM],12%,?,-7
Cc1ccc(-c2cnc(-c3ccccc3C(=O)OCC(=O)NCCC#N)o2)cc1,·,·,·,·,12
Cc1cc(C)c(NC(=O)CCl)c(C)c1,·,·,·,·,-1
Cc1oc2cc3oc(=O)c(CCC(=O)NC4CC4)c(C)c3cc2c1C,6.3µM*,-48%,9%,·,-4
Cc1ccccc1CSc1ccc(-c2ccc3c(c2)OCO3)nn1,8.9µM*,-28%,-24%,·,-3
O=C(Nc1cc([N+](=O)[O-])ccc1O)c1cccc([N+](=O)[O-])c1,90%,-41%,-29%,·,-11
Cn1c(SCc2ccc(F)cc2)nnc1-c1cnccn1,11µM*,i,-24%,9%,-5
COc1ccc2cc(C3=CC(=O)CC(C)(C)C3=O)ccc2c1,13µM*,-39%,·,·,5
NC1=NC(=O)/C(=C\C=C\c2ccccc2)S1,62%,i,21%,27%,-7
Cc1oc(-c2nc(C#N)c(N(C)C)o2)cc1S(=O)(=O)N(C)c1ccccc1,·,·,·,·,-12
O=C1c2ccccc2S(=O)(=O)N1CC1CC(c2ccccc2)=NO1 (configuration not stated),11µM*,i,30%,27%,-12
CCOC(=O)CC(=O)Nc1nc2ccccc2s1,1%,-7%,16%,6%,-5
Clc1ccc(C=NN2CCCCCC2)cc1Cl,8.9µM*,-40%,-33%,·,-9
SMILES,BRCA1 expr act,PTHR1 agonist,RGS4 inh,p53 reactivation,LDHA inh
COc1cc2c(cc1NC(=O)Cc1ccc(C)cc1)oc1ccccc12,7.9µM*,-72%,11%[11.4 µM],?,-8
Cn1cccc1C(=O)OCC(=O)Nc1ccc2c(c1)OCCO2,2µM*,-42%,-7%,?,-4
O=C(N[C@@H](Cc1ccccc1)C(=O)NC1CCCCCC1)c1ccco1,11µM*,i,13%,9%,-2
S=C(NCc1ccco1)N1CCN(Cc2ccco2)CC1,3%,i,-33%,6%,-17
O=C(c1cc(-c2ccccc2Cl)on1)N1CCN(C(=O)c2ccco2)CC1,72%,i,-11%,0%,-4
Cc1ccc(C(=O)COC(=O)c2ccc(N3CCCC3=O)cc2)cc1C,·,·,·,·,6
CC1(C)C2CCC(C2)C1(C)NC(=O)CN1CCN(Cc2ccccc2)CC1 (configuration not stated),-15%,-7%,-11%,-2%,-40*
CSC1=N/C(=C\c2ccc3ccccc3c2)C(=O)S1,·,·,·,·,7
CCc1sc(C(=O)Nc2sc(C)c(C)c2C#N)cc1Br,·,·,·,·,0
Cc1nc(N)nc(N/N=C/c2ccccc2)n1,32%,i,-19%,3%,0
Cn1c(=O)[nH]c(=O)c2c1nc(N1CCN(C/C=C/c3ccccc3)CC1)n2Cc1ccc(Cl)cc1,·,·,·,·,6
CC1CCN(C(=O)c2ccc3ccccc3c2)CC1,2.5µM*,i,2%,·,-1
CCc1nnc(CN2CCC(c3nc4ccccc4s3)CC2)o1,·,·,·,·,-36*
COc1ccc(CNC(=S)N/N=C(/C)c2ccccc2)cc1,7.1µM*,-15%,17%,28µM*,-9
Cc1noc(NS(=O)(=O)c2ccc(NC(=O)CC34CC5CC(CC(Br)(C5)C3)C4)cc2)c1C,-6%,i,-3%,4%,-46*
CCOc1ccc2c(c1)C(=NNC(=O)c1ccncc1)c1cc(OCC)ccc1-2,-43%,-4%,-1%,40µM*,-5
CCOC(=O)C1=C(C)N(C2CC2)C(=O)NC1c1ccccc1OC(F)F (configuration not stated),·,·,·,·,-6
NC(=O)C1CCN(c2nc(-c3cccs3)cs2)CC1,1.3µM*,-7%,-22%,-4%,-7
O=C(/C=C/c1ccc(F)cc1)NCc1cccs1,14µM*,-14%,6%,?,-7
O=C(NC(=S)Nc1ccccc1Br)C1CCCCC1,59%,-23%,-48%,?,-1
CC1=C(C(=O)Nc2ccccc2C(=O)NCCc2ccco2)SCCO1,·,·,·,·,-1
O=C(CSc1ccccn1)Nc1ccc2c(c1)OCCO2,11µM*,-28%,22%,12%,-9
CCOc1ccc(-n2ccn3c(SC(CC)C(=O)Nc4ccc(OC)cc4)nnc3c2=O)cc1 (configuration not stated),·,·,·,·,11
COc1ccc(N2CCN(CC(=O)Nc3ccc(C)cc3Br)CC2)cc1,-6%,0%,-9%,·,4
CN(CC(=O)Nc1cccc(F)c1)C(=O)Cc1csc(-c2cccc(Br)c2)n1,·,·,·,·,0
SMILES,BRCA1 expr act,PTHR1 agonist,RGS4 inh,p53 reactivation,LDHA inh
O/N=C/c1ccc(OCc2c(Cl)cccc2Cl)cc1,·,·,·,·,0
CCOC(=O)c1ccc(Nc2ncnc3ccccc23)cc1,67%,-15%,19%,1%,-5
COc1ccc(C(=O)Nc2ccc3oc(-c4ccncc4)nc3c2)cc1Br,·,·,·,·,-33*
Cc1oc2ccc(O)cc2c1C(=O)c1ccc(F)cc1,11µM*,i,6%,·,1
CC(=O)c1ccc(NC(=O)c2ccn[nH]2)cc1,?,i,37%,23%,-2
Cc1ccc(/C=N/NC(=O)c2cccs2)s1,11µM*,-14%,28%,?,-2
CCn1c2ccccc2c2cc(NC(=O)N3CCOCC3)ccc21,11µM*,i,-33%,11%,12
O=C1CCn2nc(-c3ccc(Cl)cc3)cc2N1,4µM*,-19%,-14%,?,0
CN(Cc1ccccc1)Cc1nc2c(c(=O)n(C)c(=O)n2C)n1CCc1ccccc1,-31%,23%[57.5 µM],12%,·,-31*!
